Measurements reported in PubChem BioAssay AID1259421 (Broad Institute, 2018).
“And” between values parts separate entries of the source, which are not always exact repeats. Identical values can stand only once. The whole screen tested about 6,400 compounds, of which about 610 (9.5%) were called active. This is one part of a sample in which actives are shown more often than they occur. No stated cut-off is given here; in the data, active means activity change below about -70%; inconclusive means no clear call, values can overlap the other calls; inactive means above that. Some compounds were tested as several samples or in several runs, with calls that do not always agree.

Assay: T. gondii ME49Luc in HeLa cells, luciferase assay, 72 h, no IFN-y (AID 1259421)
Settings: stronger effect = lower value, concentration not given here
In the case of C=C[C@H]1CN2CC[C@H]1C[C@@H]2[C@H](O)c1ccnc2ccc(OC)cc12, the activity change, negative = inhibition is reported as -4.38% (inactive). In the case of CCCCn1c(=O)c2[nH]c(C34CC5CC(CC3C5)C4)nc2n(CCCO)c1=O, the activity change, negative = inhibition is reported as 12% (inactive) and -13.1% (inactive). In the case of CC(CSC(=O)c1ccccc1)C(=O)N1C[C@@H](Sc2ccccc2)C[C@H]1C(=O)O (some centres undefined), the activity change, negative = inhibition is reported as 5.4% (inactive). For COCCOc1ccc(N2CCN(CCn3ncc4c3nc(N)n3nc(-c5ccco5)nc43)CC2)cc1, the activity change, negative = inhibition was -6.85% (inactive). In the case of Cc1nc(C)c(-c2ccc(C3CCC(CC(=O)O)CC3)cc2)nc1C(N)=O (centres undefined), the activity change, negative = inhibition is reported as 21.5% (inactive). In the case of CCCCCCCCCCCCCC(=O)OC(C)C, the activity change, negative = inhibition is reported as 13.1% (inactive). For COc1c(O)cc2oc3cc(O)c(CC=C(C)C)c(O)c3c(=O)c2c1CC=C(C)C, the activity change, negative = inhibition was -80.8% (active). With c1ccc(CNc2nc(NCc3ccccc3)c3ccccc3n2)cc1 the activity change, negative = inhibition was -83.6% (active). With CCOCCn1c(N2CCCN(C)CC2)nc2ccccc21 the activity change, negative = inhibition was 16.4% (inactive). With CC(=O)O.CC(=O)O.[Cl][Pt+2][Cl].[NH-]C1CCCCC1.[NH2-] the activity change, negative = inhibition was 1.41% (inactive). With COc1cc2ncnc(Nc3ccc(O)c(Br)c3)c2cc1OC the activity change, negative = inhibition was -58.4% (inactive). In the case of NCCCCNS(=O)(=O)c1ccc2c(Cl)cccc2c1, the activity change, negative = inhibition is reported as 2.08% (inactive). For O=C(c1c(O)c2ccc(Cl)cc2[nH]c1=O)C1CC1, the activity change, negative = inhibition was 3.48% (inactive) and 5.32% (inactive). With CCCCCCCCCCCCCCCC(=O)C1C(=O)OC(CO)C1=O (centres undefined) the activity change, negative = inhibition was 6.7% (inactive). For CC(C)(C)n1nc(-c2ccc(Cl)cc2)c2c(N)ncnc21, the activity change, negative = inhibition was -91.7% (active). In the case of O=C1c2cccc(O)c2C(=O)c2c(O)cc(CO)cc21, the activity change, negative = inhibition is reported as -11.5% (inactive). For COc1ccc2c(c1OC)C(=O)OC2[C@H]1c2c(cc3c(c2OC)OCO3)CCN1C (some centres undefined), the activity change, negative = inhibition was 10.4% (inactive). With CCCCCCCCNC(C)C(O)c1ccc(SC(C)C)cc1 (centres undefined) the activity change, negative = inhibition was -84.8% (active) and -78% (active) and 18.5% (inactive). In the case of CC(C)N(C[C@H]1O[C@@H](n2cnc3c(N)ncnc32)[C@H](O)[C@@H]1O)C1CC(CCc2nc3ccc(C(C)(C)C)cc3[nH]2)C1 (some centres undefined), the activity change, negative = inhibition is reported as 8.46% (inactive) and -64.1% (inactive). For CC(=O)Nc1ccc(C(=O)Nc2ccccc2N)cc1, the activity change, negative = inhibition was 31.2% (inactive) and 45.5% (inactive). In the case of NC(Cc1ccc(O)cc1)C(=O)O (centres undefined), the activity change, negative = inhibition is reported as 3.44% (inactive). With O=C(O)COCCN1CCN(C(c2ccccc2)c2ccc(Cl)cc2)CC1 (centres undefined) the activity change, negative = inhibition was 2.12% (inactive) and -3.65% (inactive). For CCS(=O)(=O)N(C)[C@H]1c2cc(C#N)ccc2OC(C)(C)[C@@H]1O (racemic), the activity change, negative = inhibition was 9.6% (inactive). For N[C@](CC1c2ccccc2Oc2ccccc21)(C(=O)O)[C@H]1C[C@@H]1C(=O)O, the activity change, negative = inhibition was 6.02% (inactive). In the case of COC(=O)C[C@H]1C(C)(C)C(=O)[C@@H]2CC3=C(CC[C@]4(C)C3=CC(=O)O[C@H]4c3ccoc3)[C@@]1(C)C2=O, the activity change, negative = inhibition is reported as 16.4% (inactive). For CC(C)(C)[C@@]1(O)CCN2C[C@@H]3c4ccccc4CCc4cccc(c43)[C@H]2C1, the activity change, negative = inhibition was 13.9% (inactive). For Nc1c2c(nc3ccccc13)CCCC2O (centres undefined), the activity change, negative = inhibition was 8.95% (inactive). For CN[C@H](CNC(=O)N1CCC[C@@H]([C@@H](OCCNC(=O)OC)c2cccc(Cl)c2)C1)C[C@H]1CCCOC1, the activity change, negative = inhibition was 7.28% (inactive). In the case of CCCOc1ccc2nc(NC(=O)OC)sc2c1, the activity change, negative = inhibition is reported as 106% (inactive). In the case of Cc1ccccc1-c1cc(N2CCN(C)CC2)ncc1N(C)C(=O)C(C)(C)c1cc(C(F)(F)F)cc(C(F)(F)F)c1, the activity change, negative = inhibition is reported as -80.1% (active). For COc1cc(OC)c(-c2c(OC)cc(OC)cc2OC)c(OC)c1, the activity change, negative = inhibition was -0.897% (inactive). In the case of COc1c(C)c2c(c(O)c1C/C=C(\C)CCC(=O)O)C(=O)OC2, the activity change, negative = inhibition is reported as -74.4% (active) and -89.1% (active). In the case of CCCCCCCCCCCCCCCC[N+](C)(C)CCN(Cc1ccc(OC)cc1)c1ncccn1, the activity change, negative = inhibition is reported as -80.9% (active). With Nc1nnc(Sc2ncc([N+](=O)[O-])s2)s1 the activity change, negative = inhibition was 9.53% (inactive). In the case of CN1CCc2nc(C(=O)N[C@H]3C[C@H](C(=O)N(C)C)CC[C@@H]3NC(=O)C(=O)Nc3ccc(Cl)cn3)sc2C1, the activity change, negative = inhibition is reported as 9.11% (inactive). For c1ccc(-c2nn3c(c2-c2ccnc4cc(OCCN5CCOCC5)ccc24)CCC3)nc1, the activity change, negative = inhibition was -32.4% (inactive). For O=C(c1ccc(OCCN2CCCCC2)cc1)c1c(-c2ccc(O)cc2)sc2cc(O)ccc12, the activity change, negative = inhibition was -9.78% (inactive) and -5.73% (inactive). For CC1(C)O[C@@H]2CC3C4CCC5=CC(=O)CCC5(C)C4(F)C(O)CC3(C)[C@]2(C(=O)CCl)O1 (some centres undefined), the activity change, negative = inhibition was -3.24% (inactive) and 2.55% (inactive). With O=C(O)CCCN1CCC(O[C@@H](c2ccc(Cl)cc2)c2ccccn2)CC1 the activity change, negative = inhibition was 24.8% (inactive). With N#C/C(=C/c1ccc(O)c(O)c1)C(=O)OCCc1cccs1 the activity change, negative = inhibition was 11.8% (inactive). For CCCCCCCCCCCCCCCC(=O)OC[C@H](NC(=O)C(Cl)Cl)[C@H](O)c1ccc([N+](=O)[O-])cc1, the activity change, negative = inhibition was 7.24% (inactive) and 16.1% (inactive). With NC1=N[C@@]2(c3cc(NC(=O)c4ccc(F)cn4)ccc3F)COC[C@@H]2CS1 the activity change, negative = inhibition was -4.81% (inactive). For O=C(O)[C@@H]1C[C@H]2C[C@@H](CCc3nn[nH]n3)CC[C@H]2CN1, the activity change, negative = inhibition was 15.6% (inactive). For CN1CCN(c2cccc(Nc3nc4c(-c5ccc(S(C)(=O)=O)cc5)cccn4n3)c2)CC1, the activity change, negative = inhibition was -0.0052% (inactive). For CN(C)CCOc1ccc(-c2nc(-c3ccc4c(c3)CC/C4=N\O)c(-c3ccncc3)[nH]2)cc1, the activity change, negative = inhibition was -76.7% (active). For CCN(CC)CCCCC(NC(=O)c1ccc([N+](=O)[O-])cc1)c1ccccc1 (centres undefined), the activity change, negative = inhibition was 34.1% (inactive). With CC(=O)O[C@@H]1CC[C@@]2(C)C(CC[C@]3(C)C2C(=O)C=C2[C@@H]4[C@@H](C)[C@H](C)CC[C@]4(C)CC[C@]23C)[C@@]1(C)C(=O)O (some centres undefined) the activity change, negative = inhibition was -14.9% (inactive). With O=C(O)CCNC(=O)c1ccc(N=Nc2ccc(O)c(C(=O)O)c2)cc1 the activity change, negative = inhibition was 22.4% (inactive). In the case of Cc1nc(Nc2ncc(C(=O)Nc3c(C)cccc3Cl)s2)cc(N2CCN(CCO)CC2)n1, the activity change, negative = inhibition is reported as -75.5% (active) and -82.6% (active). In the case of CCC1OC(=O)[C@H](C)C(=O)[C@H](C)[C@@H](OC2O[C@H](C)C[C@H](N(C)C)[C@H]2O)[C@](C)(OC)C[C@@H](C)C(=O)[C@@H](C)[C@@H]2N(CCCCn3cnc(-c4cccnc4)c3)C(=O)O[C@]12C (some centres undefined), the activity change, negative = inhibition is reported as -0.624% (inactive). For CCN(CC)CCC(=O)N1c2ccccc2Sc2ccc(Cl)cc21, the activity change, negative = inhibition was 17.9% (inactive). In the case of COc1cc(Nc2c(C#N)cnc3cc(OCCCN4CCN(C)CC4)c(OC)cc23)c(Cl)cc1Cl, the activity change, negative = inhibition is reported as -79.2% (active) and -77.5% (active). With CCC(c1ccc(O)cc1)C(CC)c1ccc(O)cc1 (centres undefined) the activity change, negative = inhibition was 14.8% (inactive). With COc1ccnc(CS(=O)c2nc3ccc(OC(F)F)cc3[nH]2)c1OC (centres undefined) the activity change, negative = inhibition was 26.3% (inactive) and 7.86% (inactive). For O=c1cc(-c2ccccc2)oc2cc(O)ccc12, the activity change, negative = inhibition was 60.2% (inactive). With O=C(O)c1cc(N(Cc2ccccc2O)Cc2ccccc2O)ccc1O the activity change, negative = inhibition was 2.11% (inactive). With CC(=O)NCCC(=O)N[C@@H](Cc1cnc[nH]1)C(=O)O the activity change, negative = inhibition was 3.95% (inactive). In the case of Clc1ccc(C(Cn2ccnc2)OCc2c(Cl)cccc2Cl)c(Cl)c1 (centres undefined), the activity change, negative = inhibition is reported as -52.5% (inactive). With C[C@H]1CC2C([C@@H](O)C[C@@]3(C)C2CC[C@]3(O)C(=O)CO)[C@@]2(C)C=CC(=O)C=C12 (some centres undefined) the activity change, negative = inhibition was 5.02% (inactive). For COc1cc2c(cc1OC)C(c1ccc(N)cc1)=NNC(=O)C2, the activity change, negative = inhibition was -18.7% (inactive) and 7.52% (inactive). For CC12CCC3c4ccc(O)cc4CCC3C1C[C@H](O)[C@@H]2O (some centres undefined), the activity change, negative = inhibition was -75.1% (active). For C/C(=C/c1ccc(C(=O)O)cc1)c1ccc2c(c1)C(C)(C)CCC2(C)C, the activity change, negative = inhibition was -3.41% (inactive). For O=C(O)CC(O)(CC(=O)[O][Bi]1[O]C(=O)CC(O)(CC(=O)O)C(=O)[O]1)C(=O)O (centres undefined), the activity change, negative = inhibition was 22.8% (inactive). For CNC(=O)CN(CCN(CCN(CC(=O)O)CC(=O)NC)CC(=O)O)CC(=O)O.[Gd], the activity change, negative = inhibition was 9.1% (inactive). With NC(=O)CC[C@H](NC(=O)Cc1ccccc1)C(=O)O the activity change, negative = inhibition was 16.1% (inactive). In the case of Nc1cc(Nc2ccc(S(N)(=O)=O)cc2)ncn1, the activity change, negative = inhibition is reported as 14.5% (inactive). With Nc1nc2c(c(=O)[nH]1)N(C=O)[C@@H](CNc1ccc(C(=O)N[C@@H](CCC(=O)O)C(=O)O)cc1)CN2 the activity change, negative = inhibition was 22.2% (inactive). In the case of COC(=O)Nc1nc2ccc(C(=O)C3CC3)cc2[nH]1, the activity change, negative = inhibition is reported as -35.4% (inactive). In the case of C[C@H](Cn1cnc2c(N)ncnc21)OCP(=O)(O)O, the activity change, negative = inhibition is reported as 8.95% (inactive). In the case of COc1cccc([C@H](O)C2CCN(CCc3ccc(F)cc3)CC2)c1OC, the activity change, negative = inhibition is reported as 11% (inactive). With OC1(c2ccc(Cl)c(C(F)(F)F)c2)CCN(CCCC(c2ccc(F)cc2)c2ccc(F)cc2)CC1 the activity change, negative = inhibition was -65.8% (inactive) and -91.8% (active). For O=C(/C=C/c1ccc(O)c(O)c1)OC(Cc1ccc(O)c(O)c1)C(=O)O (centres undefined), the activity change, negative = inhibition was 2.52% (inactive). With c1ccc(-c2[nH]ncc2-c2ccnc3ccccc23)nc1 the activity change, negative = inhibition was -65.8% (inactive) and -82.5% (active). In the case of C#Cc1cccc(Nc2ncnc3cc(OCCOC)c(OCCOC)cc23)c1, the activity change, negative = inhibition is reported as -1.64% (inactive) and -10.5% (inactive).
